This is an account of results in the supplement of paper PMC7366291.

Structures can show the parent of a compound that is named as a salt. ± gives the standard deviation or the standard deviation of the averaged measurements.

Settings in all cases: 25 µM; exposure: 24-48 hpf
Assay [1] relates to Danio rerio Tg(wt1b:EGFP) embryo, pronephros. The assay can be described thus: glomerular separation, fold change vs DMSO control; higher = glomeruli further apart (abnormal). An outline of the steps: (§1)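 Using a Fiji macro, distances and angles were calculated from 16 reference points set by hand on maximum projections of pronephroi imaged dorsally (470 nm, 10 z-slices) in agarose-filled 96-well plates. The dechorionated Tg(wt1b:EGFP) zebrafish embryos had received 25 μM compound in 0.5% DMSO in HEPES-buffered E3 with 0.003% PTU from 24 to 48 hpf at 28.5°C. Values more than 2 SD from a feature's mean were excluded. Each feature appears as a fold change over the mean of DMSO-treated embryos from the same day.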

For assay [2] the test system is unchanged. The assay can be described thus: glomerular width (mean of left and right), fold change vs DMSO control; higher = wider glomerulus. An outline of the steps: as §1
Assay [3] has the same test system. The assay can be described thus: fraction of imaged embryos annotated as normal kidney; higher = less nephrotoxic; extreme values may be limits of the assay. An outline of the steps:
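Zebrafish embryos carrying Tg(wt1b:EGFP) were dechorionated and exposed to 25 μM compound (0.5% DMSO) between 24 and 48 hpf at 28.5°C. Their pronephroi were imaged by widefield fluorescence, and each embryo was classed by hand from maximum projections. The measure is the fraction of embryos per treatment falling in the normal-kidney category.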

The test system is the same in assay [4]. The assay can be described thus: pronephric angle neck segment to proximal convoluted tubule (mean of left and right), fold change vs DMSO control; higher = larger pronephric angle. An outline of the steps: as §1

`O=C(Cn1ccnc1[N+](=O)[O-])NCCO` [Etanidazole] displayed a glomerular separation in assay [1] of 0.807 ± 0.34. In addition, the glomerular width in assay [2] was found to be 1.06 ± 0.014. The “fraction of imaged embryos annotated as normal kidney” value (“fraction of imaged embryos annotated” for short) in assay [3] was 0.917. The “pronephric angle neck segment” value in assay [4] amounted to 0.9304 ± 0.004.

Molecule `COc1ccc(C(Cl)=C(c2ccc(OC)cc2)c2ccc(OC)cc2)cc1` [Chlorotrianisene] yielded a glomerular separation in assay [1] of 0.709 ± 0.16. Moreover, the glomerular width in assay [2] is 1.028 ± 0.007. Further, the “fraction of imaged embryos annotated” value in assay [3] came to 1. For the same molecule, the “pronephric angle neck segment” value in assay [4] was determined as 0.953 ± 0.013.

For `NS(=O)(=O)c1cc(C(=O)O)c(NCc2ccco2)cc1Cl` [Furosemide], the glomerular separation in assay [1] was 0.867 ± 0.13. This molecule also returned a glomerular width in assay [2] of 0.959 ± 0.097. Further, the “fraction of imaged embryos annotated” value in assay [3] worked out at 0.818. Moreover, the “pronephric angle neck segment” value in assay [4] came out at 1.015 ± 0.01.

In the case of `C#C[C@]1(O)CC[C@H]2[C@@H]3CCC4=C(CCC(=O)C4)[C@H]3CC[C@@]21C` [Norethynodrel], in assay [1], the glomerular separation is 1.17 ± 0.41. In assay [2], this molecule displayed a glomerular width of 0.9892 ± 0.0088. Also, in assay [3], the “fraction of imaged embryos annotated” value is 0.667. Besides, the “pronephric angle neck segment” value in assay [4] is 0.984 ± 0.06.

As to `CCOC(=O)/C=C(C)/C=C/C=C(C)/C=C/c1c(C)cc(OC)c(C)c1C` [Etretinate], in assay [1], the glomerular separation stood at 0.794 ± 0.27. This molecule displayed a glomerular width in assay [2] of 0.831 ± 0.034. For the same molecule, the “fraction of imaged embryos annotated” value in assay [3] stood at 1. Besides, in assay [4], the “pronephric angle neck segment” value is 1.093 ± 0.01.

Take `CCCCc1cc2ccccc2c(OCCN(C)C)n1` [Dimethisoquin hydrochloride]: in assay [1], the glomerular separation came to 0.777 ± 0.2. The molecule also showed a glomerular width in assay [2] of 0.942 ± 0.065. The “fraction of imaged embryos annotated” value in assay [3] worked out at 0.917. In addition, the “pronephric angle neck segment” value in assay [4] was 0.9905 ± 0.004.

`CN1CCN2c3ncccc3Cc3ccccc3C2C1` (configuration not stated) [Mirtazapine] gave a glomerular separation in assay [1] of 0.964 ± 0.35. Besides, the glomerular width in assay [2] worked out at 0.98 ± 0.037. Further, the “fraction of imaged embryos annotated” value in assay [3] is 1. In addition, the “pronephric angle neck segment” value in assay [4] came out at 0.994 ± 0.056.

`O=C1CN(/N=C/c2ccc([N+](=O)[O-])o2)C(=O)N1` [Nitrofurantoin] displayed a glomerular separation in assay [1] of 0.915 ± 0.35. In assay [2], this molecule yielded a glomerular width of 1.04 ± 0.012. The “fraction of imaged embryos annotated” value in assay [3] was 0.833. Further, the “pronephric angle neck segment” value in assay [4] turned out to be 0.968 ± 0.015.

As to `Cc1cc(/C=C/c2ccc3cc(N(C)C)ccc3[n+]2C)c(C)n1-c1ccccc1` [Pyrvinium pamoate], the glomerular separation in assay [1] is 1.12 ± 0.41. The glomerular width in assay [2] was 0.975 ± 0.021. Moreover, the “fraction of imaged embryos annotated” value in assay [3] was found to be 0.833. For the same molecule, the “pronephric angle neck segment” value in assay [4] turned out to be 1.02 ± 0.034.

Molecule `CN1C(C)(C)CCCC1(C)C` [Pempidine tartrate] showed a glomerular separation in assay [1] of 0.75 ± 0.25. The glomerular width in assay [2] stood at 1 ± 0.032. For the same molecule, the “fraction of imaged embryos annotated” value in assay [3] worked out at 0.833. The “pronephric angle neck segment” value in assay [4] is 1.02 ± 0.068.

In turn, `O=C(NCCN1CCOCC1)c1ccc(Cl)cc1` [Moclobemide] gave a glomerular separation in assay [1] of 0.89 ± 0.26. Moreover, in assay [2], the glomerular width was 1.01 ± 0.088. Besides, the “fraction of imaged embryos annotated” value in assay [3] was found to be 0.833. For the same molecule, the “pronephric angle neck segment” value in assay [4] turned out to be 0.969 ± 0.011.

Regarding `NC(N)=Nc1nc(CSCC/C(N)=N/S(N)(=O)=O)cs1` [Famotidine], in assay [1], the glomerular separation worked out at 1.11 ± 0.48. The same molecule came in with a glomerular width in assay [2] of 0.98 ± 0.038. For the same molecule, the “fraction of imaged embryos annotated” value in assay [3] amounted to 0.833. For the same molecule, in assay [4], the “pronephric angle neck segment” value came to 0.9801 ± 0.0036.

Turning to `CC(=O)OCC(=O)[C@@]1(O)CC[C@H]2[C@@H]3CCC4=CC(=O)CC[C@]4(C)[C@@]3(F)[C@@H](O)C[C@@]21C` [Fludrocortisone acetate], in assay [1], the glomerular separation turned out to be 1.6 ± 0.63. This molecule displayed a glomerular width in assay [2] of 1.23 ± 0.023. Besides, the “fraction of imaged embryos annotated” value in assay [3] amounted to 0.583. The “pronephric angle neck segment” value in assay [4] came to 1.18 ± 0.16.

Consider `Cn1ccnc1S` [Methimazole], for which the glomerular separation in assay [1] was 1.23 ± 0.58. This molecule yielded a glomerular width in assay [2] of 0.876 ± 0.045. For the same molecule, the “fraction of imaged embryos annotated” value in assay [3] came to 0.818. For the same molecule, in assay [4], the “pronephric angle neck segment” value was 1.11 ± 0.064.

`C=CC[N@@+]12CC[C@@]34c5ccccc5N5/C=C6/[C@H]7C[C@H]8[C@@]9(CC[N@@+]8(CC=C)C/C7=C/CO)c7ccccc7N(/C=C(/[C@@H](C[C@@H]31)/C(=C\CO)C2)[C@H]54)[C@@H]69` [Alcuronium chloride] returned a glomerular separation in assay [1] of 1.23 ± 0.57. In assay [2], this molecule returned a glomerular width of 1.03 ± 0.052. The “fraction of imaged embryos annotated” value in assay [3] was found to be 0.833. Also, the “pronephric angle neck segment” value in assay [4] amounted to 0.958 ± 0.03.

Molecule `CCCCC1C(=O)N(c2ccccc2)N(c2ccc(O)cc2)C1=O` (configuration not stated) [Oxyphenbutazone] displayed a glomerular separation in assay [1] of 1.27 ± 0.44. The glomerular width in assay [2] was 0.983 ± 0.027. Besides, the “fraction of imaged embryos annotated” value in assay [3] was determined as 1. Further, the “pronephric angle neck segment” value in assay [4] stood at 0.998 ± 0.06.

Turning to `O=S(=O)(O)CCS` [Mesna], in assay [1], the glomerular separation was 0.716 ± 0.21. This molecule had a glomerular width in assay [2] of 1.07 ± 0.057. Besides, the “fraction of imaged embryos annotated” value in assay [3] is 1. Also, the “pronephric angle neck segment” value in assay [4] is 1.07 ± 0.047.

In assay [1], `Cc1c(O)c(=O)n(-c2ccccc2)n1C` [Antipyrine, 4-hydroxy] gave a glomerular separation of 1.2 ± 0.38. The molecule further registered a glomerular width in assay [2] of 0.951 ± 0.064. For the same molecule, in assay [3], the “fraction of imaged embryos annotated” value came to 0.583. Further, the “pronephric angle neck segment” value in assay [4] was 1.03 ± 0.028.

Consider `CCn1nc(C(=O)O)c(=O)c2cc3c(cc21)OCO3` [Cinoxacin], for which, in assay [1], the glomerular separation worked out at 1.07 ± 0.43. For the same molecule, the glomerular width in assay [2] worked out at 0.979 ± 0.031. Moreover, the “fraction of imaged embryos annotated” value in assay [3] was 0.8. Besides, the “pronephric angle neck segment” value in assay [4] worked out at 1.05 ± 0.1.

For the molecule `CN(C)c1nc(N(C)C)nc(N(C)C)n1` [Altretamine], the glomerular separation in assay [1] was 0.998 ± 0.46. This molecule showed a glomerular width in assay [2] of 0.923 ± 0.011. For the same molecule, the “fraction of imaged embryos annotated” value in assay [3] was 0.917. Besides, the “pronephric angle neck segment” value in assay [4] was 1.06 ± 0.062.

`O=C(O)/C=C/c1ccc(Cn2ccnc2)cc1` [Ozagrel hydrochloride]: the glomerular separation in assay [1] was determined as 1.04 ± 0.32. This molecule showed a glomerular width in assay [2] of 1.01 ± 0.032. Further, in assay [3], the “fraction of imaged embryos annotated” value was 0.833. Besides, in assay [4], the “pronephric angle neck segment” value was found to be 0.98 ± 0.011.

For the molecule `CCN(CC)CCNC(=O)c1cc(Br)c(N)cc1OC` [Bromopride], the glomerular separation in assay [1] turned out to be 0.903 ± 0.35. This molecule also displayed a glomerular width in assay [2] of 1.04 ± 0.015. In addition, the “fraction of imaged embryos annotated” value in assay [3] worked out at 1. Besides, the “pronephric angle neck segment” value in assay [4] came to 1.02 ± 0.036.

On to `Nc1ccc(S(=O)(=O)Nc2ccc(Cl)nn2)cc1` [Sulfachloropyridazine], for which the glomerular separation in assay [1] amounted to 0.92 ± 0.34. This molecule also returned a glomerular width in assay [2] of 0.973 ± 0.029. In assay [3], the “fraction of imaged embryos annotated” value was found to be 0.75. In addition, the “pronephric angle neck segment” value in assay [4] was found to be 1.017 ± 0.0048.

For `CC(COc1ccccc1)N(CCCl)Cc1ccccc1` (configuration not stated) [Phenoxybenzamine hydrochloride], the glomerular separation in assay [1] was 1.05 ± 0.59. This molecule also registered a glomerular width in assay [2] of 0.834 ± 0.03. In assay [3], the “fraction of imaged embryos annotated” value is 0.583. Further, the “pronephric angle neck segment” value in assay [4] came to 1.15 ± 0.036.

Molecule `CCCC(=O)Nc1ncnc2c1ncn2[C@@H]1O[C@@H]2COP(=O)(O)O[C@H]2[C@H]1OC(=O)CCC` [Bucladesine sodium salt] came in with a glomerular separation in assay [1] of 0.912 ± 0.4. This molecule displayed a glomerular width in assay [2] of 0.933 ± 0.04. Moreover, the “fraction of imaged embryos annotated” value in assay [3] is 0.917. Also, in assay [4], the “pronephric angle neck segment” value is 0.9351 ± 0.0021.

For `CCCCNc1cc(C(=O)O)cc(S(N)(=O)=O)c1Oc1ccccc1` [Bumetanide], the glomerular separation in assay [1] came out at 1.41 ± 0.43. Also, the glomerular width in assay [2] stood at 1.08 ± 0.023. The “fraction of imaged embryos annotated” value in assay [3] is 0.75. Also, in assay [4], the “pronephric angle neck segment” value amounted to 1 ± 0.022.

`Nc1ncn(C2OC(CO)C(O)C2O)c(=O)n1` (configuration not stated) [Azacytidine-5] returned a glomerular separation in assay [1] of 0.981 ± 0.4. Moreover, in assay [2], the glomerular width stood at 0.979 ± 0.017. The “fraction of imaged embryos annotated” value in assay [3] turned out to be 1. In addition, in assay [4], the “pronephric angle neck segment” value was found to be 1.02 ± 0.031.

Molecule `CC1=Nc2ccc(Cl)cc2S(=O)(=O)N1` [Diazoxide] registered a glomerular separation in assay [1] of 0.743 ± 0.26. This molecule gave a glomerular width in assay [2] of 1.03 ± 0.029. Further, the “fraction of imaged embryos annotated” value in assay [3] stood at 0.833. Further, the “pronephric angle neck segment” value in assay [4] was 0.942 ± 0.035.
